Bioassay records as filed in PubChem.
This is a sample that favours compounds with a hit; in the whole collection about 1.4% have one here.
KCNH2 WT inh: qHTS for Inhibitors of KCHN2 3.1: Wildtype qHTS | activity change, % at 1.84 µM | 340,000 tested, 0.37% active | U2OS, BacMam KCNH2, thallium flux FluxOr; active compounds read low;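 active means maximum activity change below -70%; inconclusive means maximum activity change between -70% and -50%; inactive means maximum activity change above -50%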; further: on the % scale 0 is the no-effect control and ±100 the full control effect
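U2OS cells were transduced with wild-type KCNH2 virus (2.03 x 10^8 / mL) for 4 h at room temperature, then cultured overnight at 37 C. Thallium flux was read with FluxOr dye. Rate constants were normalized to DMSO controls.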
EPAC1 ag: qHTS for Agonist of cAMP-regulated guanine nucleotide exchange factor 3 (EPAC1): primary screen | Potency, µM (top dose mostly 154 µM), without a hit: at the highest dose activation, most hits filed as activators | 360,000 tested, 0.073% active | EPAC1 agonist qHTS, biochemical assay; response scale: 100% = response to 6.5 mM cAMP; further: potency means the concentration at half of the fitted maximal effect; nearly all actives have a fitted effect of over 60% in size
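Compounds were pinned as a concentration titration into mixtures of EPAC1 (100 nM), BODIPY-GDP-loaded Rap1B (250 nM) and GDP (50 uM). After 5 min at room temperature, fluorescence was followed for 30 min; activity was scaled to 6.5 mM cAMP.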
EPAC2 ag: qHTS for Agonist of cAMP-regulated guanine nucleotide exchange factor 4 (EPAC2): primary screen; EPAC2 activation, biochemical qHTS; response scale: 100% = 6.5 mM cAMP response; Potency, µM (series often up to 154 µM), for the others: at the top dose activation, most hits filed as activators; Rap guanine nucleotide exchange factor 4 (Homo sapiens), Q8WZA2; 360,000 tested, 0.079% active; AID 720711, 2013; further: potency means the concentration at half of the fitted maximal effect; nearly all actives have a fitted effect of over 50% in size
Target sequence (Q8WZA2 whole entry, looked up): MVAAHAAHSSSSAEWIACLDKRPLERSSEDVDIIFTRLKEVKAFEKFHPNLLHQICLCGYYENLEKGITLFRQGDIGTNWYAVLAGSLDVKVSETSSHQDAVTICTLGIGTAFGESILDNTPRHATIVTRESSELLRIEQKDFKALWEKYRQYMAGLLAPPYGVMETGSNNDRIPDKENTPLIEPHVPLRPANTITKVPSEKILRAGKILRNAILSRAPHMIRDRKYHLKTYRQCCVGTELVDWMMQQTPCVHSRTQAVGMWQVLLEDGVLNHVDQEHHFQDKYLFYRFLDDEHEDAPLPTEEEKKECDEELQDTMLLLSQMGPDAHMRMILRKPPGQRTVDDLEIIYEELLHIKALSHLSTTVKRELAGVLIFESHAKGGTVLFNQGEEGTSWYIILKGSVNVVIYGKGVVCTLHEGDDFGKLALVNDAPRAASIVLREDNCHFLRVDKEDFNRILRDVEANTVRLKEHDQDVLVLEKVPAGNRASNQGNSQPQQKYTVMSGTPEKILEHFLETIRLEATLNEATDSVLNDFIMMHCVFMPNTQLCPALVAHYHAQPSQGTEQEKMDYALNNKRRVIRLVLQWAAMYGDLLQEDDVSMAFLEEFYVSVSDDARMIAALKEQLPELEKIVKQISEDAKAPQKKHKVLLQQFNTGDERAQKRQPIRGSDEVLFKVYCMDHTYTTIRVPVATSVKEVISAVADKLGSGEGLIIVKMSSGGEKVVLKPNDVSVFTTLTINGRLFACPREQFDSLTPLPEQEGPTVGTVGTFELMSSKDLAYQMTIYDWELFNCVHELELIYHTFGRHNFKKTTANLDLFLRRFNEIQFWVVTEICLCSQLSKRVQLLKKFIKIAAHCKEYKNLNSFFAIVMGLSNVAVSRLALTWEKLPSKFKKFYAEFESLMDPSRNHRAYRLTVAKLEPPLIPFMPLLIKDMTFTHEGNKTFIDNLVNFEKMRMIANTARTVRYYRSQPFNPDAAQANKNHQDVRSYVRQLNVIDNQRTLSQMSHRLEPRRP
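EPAC2 (100 nM) mixed with Rap1B loaded with BODIPY-GDP (250 nM) plus 50 uM unlabeled GDP; compounds pinned in, 5 min RT, then read every 5 min for 30 min (ex 480, em 540 nm). Normalized to cAMP control.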
EPAC2 antag: qHTS for Antagonist of cAMP-regulated guanine nucleotide exchange factor 2 (EPAC2): primary screen; Rap guanine nucleotide exchange factor 4 (Homo sapiens), Q8WZA2; 360,000 tested, 0.18% active; AID 720708, 2013; Potency, µM (highest dose often 114 µM), without a hit: top-dose activity, negative = inhibition, hits mostly inhibitors; EPAC2 GEF exchange of Rap1B-BODIPY-GDP, fluorescence; further: potency means the concentration at half of the fitted maximal effect; on the % scale 0 is the no-effect control and ±100 the full control effect; nearly all actives have a fitted effect of over 45% in size
EPAC1 antag: qHTS for Antagonist of cAMP-regulated guanine nucleotide exchange factor 3 (EPAC1): primary screen | 360,000 tested, 0.14% active | Potency, µM (titrated, usually from 115 µM), for inactives: top-dose activity change, negative = inhibition, most hits filed as inhibitors | EPAC1 GEF assay, Rap1b-BODIPY-GDP exchange fluorescence | Rap guanine nucleotide exchange factor 3 (Homo sapiens), O95398;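 further: potency means the concentration at half of the fitted maximal effect; plate controls were vehicle for no effect and positive control for full effect; nearly all actives have a fitted effect of over 50% in size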
KCNH2 3.1 inh: qHTS for Inhibitors of KCHN2 3.1: Mutant qHTS. Potassium voltage-gated channel subfamily H member 2, brain isoform KCNH2 3.1 (human). U2OS KCNH2 3.1, thallium flux FluxOr; active compounds read low. activity change, % (tested at about 1.8 µM). 340,000 tested, 0.95% active. AID 720553, 2013;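 active means maximum activity change below -70%; inconclusive means maximum activity change from -70% to -50%; inactive means maximum activity change above -50%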;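 further: thallium influx rate constant from kinetic fluorescence after stimulation buffer; on the % scale 0 is the no-effect control and ±100 the full control effect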
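Thallium flux read-out: FluxOr dye with Red40 quencher in HBSS/HEPES, 45 min at RT. Rate constants from kinetic reads were normalized to positive and negative DMSO controls. Cells: U2OS virally expressing the 3.1 isoform.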
An asterisk follows results filed as active; ? = inconclusive; . = not tested or not shown; [ ] = dose if it differs, or a comment. Unless noted, the call rests on the fitted dose curve; in most records, active means well fitted curve in the direction sought with a large enough effect; inconclusive means small, poorly fitted or top-dose-only effect, or another doubt; inactive means no such curve, though single readings can be large; an effect the other way counts as inactive or inconclusive.

SMILES	KCNH2 WT inh	EPAC1 ag	EPAC2 ag	EPAC2 antag	EPAC1 antag	KCNH2 3.1 inh
CC(/C=N/NC(=O)c1ccc(Br)cc1)=C\c1ccccc1	-5	-5%	1%	18%	5%	?
O=C(COC(=O)C1CCN(c2ccc(C(F)(F)F)cn2)CC1)c1ccc(Cl)cc1	7	4%	3%	-13%	-30%	5
O=C(CNC(=O)c1ccc(Cl)cc1)NCCCn1ccnc1	10	0%	6%	17%	2%	8
C[C@@H]1CN([C@@H](C)CO)C(=O)c2cc(NC(=O)C3CC3)ccc2O[C@@H]1CN(C)C(=O)NC1CCCCC1	-3	-9%	-5%	-7%	7%	-100*
COc1ccc(CN2CCN(Cc3ccc(C(F)(F)F)cc3)CC2)c(OC)c1	-41	-6%	5%	2%	-18%	-101*
Cc1ccc(N2CCN(/N=C/c3c(C)nn(-c4ccccc4)c3Cl)CC2)cc1	.	-11%	-5%	-17%[57.1 µM]	-23%	-90*
CCCCN1C(=O)/C(=C/C=C2\Oc3ccccc3N2CC)SC1=S	-23	?	32µM*	30%	-14%	-15
CC(=O)c1cccc(OC(=O)c2cc(S(=O)(=O)N3CCOCC3)ccc2N2CCCC2)c1	4	-1%	3%	1%	4%	7
O=C(NC1CCCCC1)c1cccc2c1C(=O)c1ccc(N3CCCC3)cc1S2(=O)=O	1	-12%	-32%	61%	2%	13
CCn1c(=O)c(C(=O)Nc2ccccc2S(N)(=O)=O)c(O)c2ccccc21	9	11%	20%	-4%	56µM*	6
COCCNC(=O)C1CCCN(Cc2ccc(-c3ccccc3)cc2)CC1 (stereo not given)	.	-1%	6%	5%	4%	.
COc1cccc(NC(=O)c2cc3ccccc3oc2=O)c1	-76*	-3%	-6%	3%	14%	-12
COc1ccccc1OCCn1cc(C=O)c2ccccc21	-7	-4%	1%	-6%	-20%	-90*
CC(c1ccccc1)N1CC(C(=O)N2CCCC(C(N)=O)C2)CC1=O (stereo not given)	11	3%	6%	16%	-12%	17
CN(C)c1cc(Cl)c2nonc2c1N	-4	10%	2%	-1%	50µM*	9
O=C(Nc1cccnc1)c1ccc(COc2cc(Cl)ccc2Cl)o1	-104*	9%	-85%[15.6 µM]	6%	-7%	42
Cc1cccc(C(=O)N=c2c(C#N)cc3c(=O)n4cccc(C)c4nc3n2Cc2ccco2)c1	-1	0%	-1%	0%	50µM*	1
O=C(Cc1n[nH]c(=O)c2ccccc12)Nc1cc(C(F)(F)F)ccc1-n1cncn1	-4	6%	-1%	-5%	2%	2
COc1cc(C2OC(=O)C3C(c4ccc(OC(C)=O)c(OC)c4)OC(=O)C23)ccc1OC(C)=O (stereo not given)	9	-1%	-2%	7%	-1%	13
COc1ccc(CC(=O)Nc2cccnc2)cc1	10	6%	5%	-2%	-26%	1
C[C@H](CO)N1C[C@H](C)[C@@H](CN(C)S(=O)(=O)c2ccccc2)Oc2ccc(NC(=O)Cn3cnnn3)cc2C1=O	-5	6%	-2%	-6%	-2%	-92*
O=C1NN(c2cccc(Br)c2)C(=O)/C1=C/c1ccc(-c2cc([N+](=O)[O-])ccc2O)o1	0	-6%	-14%	40µM*	-17%	13
